Targets with the largest changes are over-represented here; the source holds about 21,000 in all.

Consider 38 targets from the supplement of paper PMC12067093, “Discovery and optimisation of a covalent ligand for TRIM25 and its application to targeted protein ubiquitination” (Chemical Science, 2025).

Compound in the test: Cc1cc(ccc1-c1ccccc1)C(=O)N1CCCN(CC1)C(=O)CCl [compound 10]
As to the kind of experiment: probe-labelled cysteine peptide fold change vs DMSO (competition) (log2 fold change); higher = less target engagement (more negative = stronger competition). The note with it: THP-1, incubation time: 4 h.
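Also: competitive profiling in live THP-1 cells: cysteine peptides tagged with an iodoacetamide desthiobiotin (IA-DTB) probe, intensity after compound treatment relative to DMSO-treated cells.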

Chain of UniProt Q9Y333 (Q9Y333 whole entry, looked up): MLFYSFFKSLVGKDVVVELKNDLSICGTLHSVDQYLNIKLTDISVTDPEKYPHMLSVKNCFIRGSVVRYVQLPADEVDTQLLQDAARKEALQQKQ
Chain of UniProt P48059 (P48059 whole entry, looked up): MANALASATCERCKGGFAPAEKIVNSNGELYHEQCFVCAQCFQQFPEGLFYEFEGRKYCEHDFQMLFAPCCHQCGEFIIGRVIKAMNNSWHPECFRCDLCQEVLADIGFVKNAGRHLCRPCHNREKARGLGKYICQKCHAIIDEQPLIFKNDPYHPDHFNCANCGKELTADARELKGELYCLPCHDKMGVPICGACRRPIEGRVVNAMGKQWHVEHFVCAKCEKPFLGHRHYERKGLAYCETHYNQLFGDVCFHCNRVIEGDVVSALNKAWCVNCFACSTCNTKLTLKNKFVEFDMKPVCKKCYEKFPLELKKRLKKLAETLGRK
Chain of UniProt P45983 (P45983 whole entry, looked up): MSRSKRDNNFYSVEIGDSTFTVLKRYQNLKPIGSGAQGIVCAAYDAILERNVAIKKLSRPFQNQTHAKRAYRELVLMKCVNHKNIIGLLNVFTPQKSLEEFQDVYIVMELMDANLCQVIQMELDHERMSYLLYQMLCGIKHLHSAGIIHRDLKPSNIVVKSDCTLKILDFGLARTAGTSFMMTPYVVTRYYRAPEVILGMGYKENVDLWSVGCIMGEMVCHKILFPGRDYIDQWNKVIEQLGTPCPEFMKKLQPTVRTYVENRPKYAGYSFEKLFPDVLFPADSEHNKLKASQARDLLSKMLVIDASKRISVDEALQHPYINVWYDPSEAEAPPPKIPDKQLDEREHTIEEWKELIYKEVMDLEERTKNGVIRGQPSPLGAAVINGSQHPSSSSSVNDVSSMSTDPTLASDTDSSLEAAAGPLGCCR
Chain of UniProt P56270 (P56270 whole entry, looked up): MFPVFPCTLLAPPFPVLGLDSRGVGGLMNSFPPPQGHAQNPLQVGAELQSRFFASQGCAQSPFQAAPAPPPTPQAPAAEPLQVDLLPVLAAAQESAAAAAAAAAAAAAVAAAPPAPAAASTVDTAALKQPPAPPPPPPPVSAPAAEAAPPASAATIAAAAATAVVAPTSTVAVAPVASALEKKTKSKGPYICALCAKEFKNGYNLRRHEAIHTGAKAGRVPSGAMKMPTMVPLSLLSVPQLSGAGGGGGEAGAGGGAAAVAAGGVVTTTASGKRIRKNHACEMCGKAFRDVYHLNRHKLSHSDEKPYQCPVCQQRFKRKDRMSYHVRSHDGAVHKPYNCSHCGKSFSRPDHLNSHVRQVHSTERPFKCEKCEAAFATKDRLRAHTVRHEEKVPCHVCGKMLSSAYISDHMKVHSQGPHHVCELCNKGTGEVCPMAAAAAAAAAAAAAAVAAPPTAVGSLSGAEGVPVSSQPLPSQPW
Chain of UniProt P11586 (P11586 whole entry, looked up): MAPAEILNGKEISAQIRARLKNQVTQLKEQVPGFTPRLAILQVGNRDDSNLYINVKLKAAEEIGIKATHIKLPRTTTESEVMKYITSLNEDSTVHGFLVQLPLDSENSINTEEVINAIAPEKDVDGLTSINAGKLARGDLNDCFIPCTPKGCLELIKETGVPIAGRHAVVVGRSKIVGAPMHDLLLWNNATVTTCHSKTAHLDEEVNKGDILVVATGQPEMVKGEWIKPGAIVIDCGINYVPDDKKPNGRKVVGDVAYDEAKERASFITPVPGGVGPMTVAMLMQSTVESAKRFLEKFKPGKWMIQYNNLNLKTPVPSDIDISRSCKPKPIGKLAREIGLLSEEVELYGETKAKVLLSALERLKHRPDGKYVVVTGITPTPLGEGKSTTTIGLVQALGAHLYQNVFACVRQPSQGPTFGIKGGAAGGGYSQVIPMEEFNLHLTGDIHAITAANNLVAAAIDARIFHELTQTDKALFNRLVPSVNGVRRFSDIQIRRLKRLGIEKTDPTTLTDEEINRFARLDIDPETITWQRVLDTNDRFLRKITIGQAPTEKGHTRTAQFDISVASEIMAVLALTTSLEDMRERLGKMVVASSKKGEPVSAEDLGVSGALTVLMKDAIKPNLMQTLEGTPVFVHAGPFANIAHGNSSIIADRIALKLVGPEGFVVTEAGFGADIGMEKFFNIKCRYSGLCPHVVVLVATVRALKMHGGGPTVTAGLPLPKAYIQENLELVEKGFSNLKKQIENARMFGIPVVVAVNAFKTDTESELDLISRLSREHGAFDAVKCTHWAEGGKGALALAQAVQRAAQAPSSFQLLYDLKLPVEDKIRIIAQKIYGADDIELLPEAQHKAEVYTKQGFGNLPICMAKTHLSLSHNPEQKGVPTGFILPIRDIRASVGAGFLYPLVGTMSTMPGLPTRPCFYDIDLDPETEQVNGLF
Chain of UniProt Q8WV92 (Q8WV92 whole entry, looked up): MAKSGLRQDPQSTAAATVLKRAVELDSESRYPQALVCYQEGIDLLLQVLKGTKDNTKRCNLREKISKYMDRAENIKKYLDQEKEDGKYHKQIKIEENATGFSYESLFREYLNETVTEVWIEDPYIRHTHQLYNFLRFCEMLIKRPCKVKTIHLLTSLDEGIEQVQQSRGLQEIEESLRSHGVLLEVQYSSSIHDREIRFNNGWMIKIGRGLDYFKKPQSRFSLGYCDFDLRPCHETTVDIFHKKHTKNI
Chain of UniProt P49736 (P49736 whole entry, looked up): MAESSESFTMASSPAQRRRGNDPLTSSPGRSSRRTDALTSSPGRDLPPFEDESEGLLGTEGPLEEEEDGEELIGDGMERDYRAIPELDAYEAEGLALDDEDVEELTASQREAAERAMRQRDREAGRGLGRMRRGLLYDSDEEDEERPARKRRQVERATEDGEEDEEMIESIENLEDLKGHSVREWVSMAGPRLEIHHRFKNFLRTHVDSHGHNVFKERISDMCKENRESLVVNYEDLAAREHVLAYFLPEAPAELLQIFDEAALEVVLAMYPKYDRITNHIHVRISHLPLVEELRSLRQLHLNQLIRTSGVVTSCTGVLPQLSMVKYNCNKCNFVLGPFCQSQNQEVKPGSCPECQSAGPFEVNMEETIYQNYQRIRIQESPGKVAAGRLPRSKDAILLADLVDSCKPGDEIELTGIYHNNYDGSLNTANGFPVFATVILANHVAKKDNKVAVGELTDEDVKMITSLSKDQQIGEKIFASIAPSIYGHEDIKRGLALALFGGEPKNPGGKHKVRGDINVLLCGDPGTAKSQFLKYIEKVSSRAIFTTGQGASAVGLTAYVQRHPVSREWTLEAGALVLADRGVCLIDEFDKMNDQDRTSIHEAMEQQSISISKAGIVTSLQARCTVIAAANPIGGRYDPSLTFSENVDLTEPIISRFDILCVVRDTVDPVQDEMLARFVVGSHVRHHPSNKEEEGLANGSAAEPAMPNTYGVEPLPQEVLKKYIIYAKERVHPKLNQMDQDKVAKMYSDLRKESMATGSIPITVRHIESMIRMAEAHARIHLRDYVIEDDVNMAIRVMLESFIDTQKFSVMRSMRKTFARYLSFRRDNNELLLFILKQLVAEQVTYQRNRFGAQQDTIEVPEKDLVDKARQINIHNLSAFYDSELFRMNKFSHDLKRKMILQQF
Chain of UniProt Q9BQG0 (Q9BQG0 whole entry, looked up): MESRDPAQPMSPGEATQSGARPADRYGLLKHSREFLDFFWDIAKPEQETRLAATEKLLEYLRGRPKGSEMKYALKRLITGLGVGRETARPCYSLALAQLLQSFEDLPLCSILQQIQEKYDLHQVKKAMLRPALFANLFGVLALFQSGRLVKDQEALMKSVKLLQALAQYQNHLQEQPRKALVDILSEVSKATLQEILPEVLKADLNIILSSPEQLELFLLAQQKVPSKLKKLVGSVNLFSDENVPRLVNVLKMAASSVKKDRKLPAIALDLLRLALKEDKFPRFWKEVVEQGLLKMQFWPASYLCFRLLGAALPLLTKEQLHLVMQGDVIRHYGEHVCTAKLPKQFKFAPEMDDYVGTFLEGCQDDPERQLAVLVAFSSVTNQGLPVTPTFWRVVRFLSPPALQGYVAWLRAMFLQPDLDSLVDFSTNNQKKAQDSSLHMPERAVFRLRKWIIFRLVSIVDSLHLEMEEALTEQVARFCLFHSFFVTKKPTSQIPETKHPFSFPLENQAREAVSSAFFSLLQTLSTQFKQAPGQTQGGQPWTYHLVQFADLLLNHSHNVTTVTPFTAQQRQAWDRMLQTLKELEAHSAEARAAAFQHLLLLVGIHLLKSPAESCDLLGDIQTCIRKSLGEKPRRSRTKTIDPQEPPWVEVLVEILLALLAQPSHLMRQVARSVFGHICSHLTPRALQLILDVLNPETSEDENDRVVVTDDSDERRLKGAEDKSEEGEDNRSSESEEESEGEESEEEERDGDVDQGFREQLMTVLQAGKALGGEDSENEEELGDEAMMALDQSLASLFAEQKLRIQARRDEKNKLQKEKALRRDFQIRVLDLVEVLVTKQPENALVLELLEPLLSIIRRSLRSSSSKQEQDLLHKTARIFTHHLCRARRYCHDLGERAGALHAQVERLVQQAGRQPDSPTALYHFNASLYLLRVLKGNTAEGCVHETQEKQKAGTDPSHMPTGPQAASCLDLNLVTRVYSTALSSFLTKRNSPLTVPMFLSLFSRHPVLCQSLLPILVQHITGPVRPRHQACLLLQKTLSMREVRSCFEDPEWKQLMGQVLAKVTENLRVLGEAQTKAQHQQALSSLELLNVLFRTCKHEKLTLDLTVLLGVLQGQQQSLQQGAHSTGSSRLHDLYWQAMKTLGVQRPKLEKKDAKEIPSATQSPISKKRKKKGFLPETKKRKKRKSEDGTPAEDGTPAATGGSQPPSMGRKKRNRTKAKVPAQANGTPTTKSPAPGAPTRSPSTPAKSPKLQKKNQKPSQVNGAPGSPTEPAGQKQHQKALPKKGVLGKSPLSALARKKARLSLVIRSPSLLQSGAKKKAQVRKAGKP
Chain of UniProt P20645 (P20645 whole entry, looked up): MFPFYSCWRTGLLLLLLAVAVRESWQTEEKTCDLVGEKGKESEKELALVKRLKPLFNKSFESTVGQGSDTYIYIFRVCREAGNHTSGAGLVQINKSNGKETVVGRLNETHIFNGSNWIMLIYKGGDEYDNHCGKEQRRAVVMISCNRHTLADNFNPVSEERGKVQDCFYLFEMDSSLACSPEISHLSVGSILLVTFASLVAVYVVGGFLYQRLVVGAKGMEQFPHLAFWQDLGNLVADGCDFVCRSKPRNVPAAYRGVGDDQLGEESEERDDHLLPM

In the case of “MYBBP1A_Q9BQG0_623_SPAESCDLLGDIQTCIR (UniProt Q9BQG0)”, the “probe-labelled cysteine peptide fold change” value is -0.0385 (10 µM) and -0.16 (50 µM).

As to “MRPL42_Q9Y6G3_45_STYSPLPDDYNCNVELALTSDGR (UniProt Q9Y6G3)”, the “probe-labelled cysteine peptide fold change” value was 0.0794 (10 µM) and -0.1 (50 µM).

Regarding “MFN1_Q8IWA4_513_LCSDFQEDIVFR (UniProt Q8IWA4)”, the “probe-labelled cysteine peptide fold change” value is -0.0991 (10 µM) and 0.451 (50 µM).

For the target “LY75_O60449-2_1697_NQCTDHGADMISIHNEEENAFILDTLK (UniProt O60449)”, the “probe-labelled cysteine peptide fold change” value is, setting by setting: (10 µM) -0.0829; (50 µM) 0.022.

In the case of “MYCBP2_O75592_3392_MPCLYLQTLAR (UniProt O75592)”, the “probe-labelled cysteine peptide fold change” value reads like this: (10 µM) -0.0844; (50 µM) -0.345.

On to “MTHFD1_P11586_236_GEWIKPGAIVIDCGINYVPDDK (UniProt P11586)”, for which the “probe-labelled cysteine peptide fold change” value is 0.183 (10 µM) and 0.298 (50 µM).

In the case of “MMP14_P50281_574_RLLYCQR (UniProt P50281)”, the “probe-labelled cysteine peptide fold change” value was -0.276 (10 µM) and -0.518 (50 µM).

In the case of “MCM3_P25205_119+123+126_TLTSCFLSCVVCVEGIVTK (UniProt P25205)”, the “probe-labelled cysteine peptide fold change” value reads like this: (10 µM) -0.0216; (50 µM) -1.13.

Consider “LGALS3_P17931_173_VIVCNTK (UniProt P17931)”, for which the “probe-labelled cysteine peptide fold change” value runs as follows: (10 µM) 0.0884; (50 µM) -0.00184.

Consider “MYCBP2_O75592_3241_DTICELCGESHPYPVTYHMR (UniProt O75592)”, for which the “probe-labelled cysteine peptide fold change” value was -0.0846 (10 µM) and -0.18 (50 µM).

On to “MMS19_Q96T76_331_REVFQTASERVEAEGLAALHSLTACLSR (UniProt Q96T76)”, for which the “probe-labelled cysteine peptide fold change” value was -0.452 (10 µM) and 0.0397 (50 µM).

On to “MKI67_P46013_643_SQHDILQMICSK (UniProt P46013)”, for which the “probe-labelled cysteine peptide fold change” value was -0.612 (10 µM) and -2.28 (50 µM).

In the case of “MDN1_Q9NU22_3308_MDRLDNLTCHLLK (UniProt Q9NU22)”, the “probe-labelled cysteine peptide fold change” value is -0.00667 (10 µM) and -0.264 (50 µM).

For “MADD_Q8WXG6_1489_LINMTYCPK (UniProt Q8WXG6)”, the “probe-labelled cysteine peptide fold change” value is, setting by setting: (10 µM) -0.139; (50 µM) -1.56.

“MOB4_Q9Y3A3_134_HTLDGAACLLNSNK (UniProt Q9Y3A3)”: the “probe-labelled cysteine peptide fold change” value (10 µM) was -1.14 and the “probe-labelled cysteine peptide fold change” value (50 µM) is -3.77.

As for “MTR_Q99707_798_NIVGVVLGCNNFR (UniProt Q99707)”, the “probe-labelled cysteine peptide fold change” value by setting is: (10 µM) 0.00546; (50 µM) -0.26.

In the case of “LPIN3_Q9BQK8_443_SLRDPNPEHEPEPTLDTVDTIALSLCGGLADSR (UniProt Q9BQK8)”, the “probe-labelled cysteine peptide fold change” value was -0.112 (10 µM) and 0.0613 (50 µM).

In the case of “LIMS1_P48059_240+252_GLAYCETHYNQLFGDVCFHCNR (UniProt P48059)”, the “probe-labelled cysteine peptide fold change” value reads like this: (10 µM) 0.0277; (50 µM) 0.118.

As for “LSM2_Q9Y333_26_DVVVELKNDLSICGTLHSVDQYLNIK (UniProt Q9Y333)”, the “probe-labelled cysteine peptide fold change” value (10 µM) was determined as 0.0504 and the “probe-labelled cysteine peptide fold change” value (50 µM) was -0.543.

Consider “MDN1_Q9NU22_2158_CLGEGGK (UniProt Q9NU22)”, for which the “probe-labelled cysteine peptide fold change” value (10 µM) was -0.171 and the “probe-labelled cysteine peptide fold change” value (50 µM) was -1.54.

Consider “MBTD1_Q05BQ5_288_VSESMQYPFKPCMR (UniProt Q05BQ5)”, for which the “probe-labelled cysteine peptide fold change” value runs as follows: (10 µM) 0.00855; (50 µM) 0.00392.

Take “MYCBP2_O75592_505_CLHACGISLFDLEK (UniProt O75592)”: the “probe-labelled cysteine peptide fold change” value runs as follows: (10 µM) 0.122; (50 µM) 0.236.

Turning to “MED1_Q15648_135_VAHHGENPVSCPELVQQLR (UniProt Q15648)”, the “probe-labelled cysteine peptide fold change” value (10 µM) was -0.0375 and the “probe-labelled cysteine peptide fold change” value (50 µM) was -0.395.

For “MTCH2_Q9Y6C9_49_QVCQLPGLFSYAQHIASIDGR (UniProt Q9Y6C9)”, the “probe-labelled cysteine peptide fold change” value was -0.0446 (10 µM) and 0.0916 (50 µM).

For the target “LIMK1_P53667_84_YGESCHGCSEQITK (UniProt P53667)”, the “probe-labelled cysteine peptide fold change” value reads like this: (10 µM) 0.0187; (50 µM) -0.262.

For the target “MCM2_P49736_584_GVCLIDEFDK (UniProt P49736)”, the “probe-labelled cysteine peptide fold change” value by setting is: (10 µM) 0.0289; (50 µM) 0.142.

As for “MRI1_Q9BV20_168_VTVLTHCNTGALATAGYGTALGVIR (UniProt Q9BV20)”, the “probe-labelled cysteine peptide fold change” value runs as follows: (10 µM) 0.147; (50 µM) 0.0771.

Regarding “MYH9_P35579_789_ITDVIIGFQACCR (UniProt P35579)”, the “probe-labelled cysteine peptide fold change” value is -0.109 (10 µM) and -0.0345 (50 µM).

On to “MAZ_P56270_424_VHSQGPHHVCELCNK (UniProt P56270)”, for which the “probe-labelled cysteine peptide fold change” value reads like this: (10 µM) 0.033; (50 µM) -0.236.

Take “LYST_Q99698_2223_SEDDSPGDESCPR (UniProt Q99698)”: the “probe-labelled cysteine peptide fold change” value by setting is: (10 µM) -0.367; (50 µM) -1.41.

As to “MITD1_Q8WV92_226_FSLGYCDFDLRPCHETTVDIFHK (UniProt Q8WV92)”, the “probe-labelled cysteine peptide fold change” value (10 µM) is 0.0984 and the “probe-labelled cysteine peptide fold change” value (50 µM) is 0.0591.

For the target “MYH9_P35579_988_KLEEEQIILEDQNCK (UniProt P35579)”, the “probe-labelled cysteine peptide fold change” value (10 µM) is -0.0561 and the “probe-labelled cysteine peptide fold change” value (50 µM) is -0.0225.

In the case of “MAPK8_P45983_163_SDCTLK (UniProt P45983)”, the “probe-labelled cysteine peptide fold change” value runs as follows: (10 µM) -0.283; (50 µM) -1.24.

As to “MCM5_P33992_221_CVDFQTLK (UniProt P33992)”, the “probe-labelled cysteine peptide fold change” value was 0.05 (10 µM) and -0.397 (50 µM).

Take “LENG8_Q96PV6_584_SLCMVK (UniProt Q96PV6)”: the “probe-labelled cysteine peptide fold change” value is -0.193 (10 µM) and -1.09 (50 µM).

In the case of “M6PR_P20645_145_AVVMISCNR (UniProt P20645)”, the “probe-labelled cysteine peptide fold change” value runs as follows: (10 µM) -0.268; (50 µM) -0.155.

For the target “MTRR_Q9UBK8_64_AIAEEICEQAVVHGFSADLHCISESDKYDLK (UniProt Q9UBK8)”, the “probe-labelled cysteine peptide fold change” value is, setting by setting: (10 µM) -0.113; (50 µM) -0.379.

In the case of “MCMBP_Q9BTE3_249_VYEDWDCFK (UniProt Q9BTE3)”, the “probe-labelled cysteine peptide fold change” value (10 µM) is -0.042 and the “probe-labelled cysteine peptide fold change” value (50 µM) is -0.0294.
